Compounds with a hit are over-represented: about 2.3% of the library has one in this group of screens.
HepG2 viability – kills HepG2 cells in TGF-b inhibitor counter-screen; HepG2 CAGA-GFP viability, ATP luminescence, 18 h; Potency, µM (series often up to 46.1 µM), without a hit: at the highest dose activity change, negative = cytotoxicity, hits mostly cytotoxic; 410,000 compounds, 0.76% hits; AID 588856
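HepG2 CAGA-GFP cells (1000/well, DMEM with 1% FBS) received compound, then TGF-beta at 500 pg/mL final, and were incubated 18 hours at 37 degrees C. Viability was read by CellTiter-Glo luminescence. Media-only wells were set as complete cell-killing and DMSO as no toxicity.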
ATXN2 expr inh – ATXN2 expression inhibition. Potency, µM (highest dose often 57 µM), inactives show at the highest dose activity change, negative = inhibition, actives largely listed as inhibitors. 360,000 compounds, 0.72% hits. HEK-293 ATXN2-luciferase reporter, luminescence, 24 h; further: on the % scale 0 is the no-effect control and ±100 the full control effect; nearly all actives have a fitted effect of over 55% in size
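qHTS (up to 57 uM final) was run with 24 h compound exposure of reporter cells at 37 °C. Each well was multiplexed: SteadyGlo luminescence measured ATXN2-luciferase expression after a fluorogenic Gly-Phe-AFC viability readout (25 uM final).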
TGFb SMAD3 inh – TGF-b pathway inhibition; HepG2 CAGA-GFP TGF-b/SMAD3 reporter, GFP fluorescence, 18 h; TGF-beta stimulated, 500 pg/mL final; Potency, µM (series often up to 46.1 µM), for inactives: at the top dose activity, negative = inhibition, actives largely listed as inhibitors; 410,000 compounds, 1.2% hits; further: on the % scale 0 is the no-effect control and ±100 the full control effect; nearly all actives have a fitted effect of over 65% in size
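GFP signal (ex488/em500-530) from TGF-beta-stimulated HEPG2 CAGA-GFP cells, 500 pg/mL final, 18 h at 37 degrees C in DMEM plus 1% FBS, normalized to unstimulated and DMSO-stimulated controls.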
S2 tox – cell viability loss in ATXN counter-screen; S2 cells (HEK-293 line with an ATXN2-luciferase reporter) viability, CellTiter-Fluor protease fluorescence, 24 h; Potency, µM (series often up to 56.7 µM), most hits filed as cytotoxic; 400,000 compounds, 0.49% hits; AID 651635; further: nearly all actives have a fitted effect of over 40% in size
* hit, by the source's call; i = inactive; ? = inconclusive; . = no result shown; ! = a repeat was not active. The call rests on the fitted dose curve; in most records, active means well fitted curve in the direction sought with a large enough effect; inconclusive means small, poorly fitted or top-dose-only effect, or another doubt; inactive means no such curve, though single readings can be large; an effect the other way counts as inactive or inconclusive. Potency means the concentration at half of the fitted maximal effect.

SMILES | HepG2 viability | ATXN2 expr inh | TGFb SMAD3 inh | S2 tox
O=S(=O)(NCc1ccccc1)c1ccc2[nH]c3c(c2c1)CCCCC3 | -38.3% | -19.3% | ? | i
O=C(c1nnsc1S(=O)(=O)c1ccc(Cl)cc1)N1CCOCC1 | 12.6µM* | ? | ? | .
N#CC1=C(N)N2C(=C(C#N)C1c1cccc(Br)c1)Nc1ccccc12 (centres undefined) | -50.2% | ? | 3.16µM* | .
CCCn1nc([N+](=O)[O-])c(C(C#N)c2nc3ccccc3s2)c(Cl)c1=O (centres undefined) | 11.2µM* | -0.6% | ? | i
Cc1ccccc1S(=O)(=O)Cc1ccc(C(=O)N2CCN(c3cccc(C)c3C)CC2)o1 | -17.2% | 12.6µM* | ? | 17.8µM*
N#CNC(=Nc1cccc(F)c1)SCc1cccc(F)c1 | -40.1% | -5.6% | 10µM* | i
CN(C)CCNc1ncnc2c1ncn2[C@H]1CN(Cc2ccc(-c3ccccc3)cc2)C[C@@H](CO)O1 | -87.5% | ? | 15.8µM* | ?
CCN1CCN(c2ccc(Nc3cc(N(C)C(=O)Nc4c(Cl)c(OC)cc(OC)c4Cl)ncn3)cc2)CC1 | . | -28.8% | . | .
COCCNC(=S)N/N=C(\C)c1ccccc1O | -95.4% | 8.9% | 5.62µM* | i
CCc1ccc(OCCn2c(CCNC(=O)C3CCCCC3)nc3ccccc32)cc1 | -2.1% | . | -5.1% | .
Oc1cccc(/C=N/N(Cc2ccccc2)c2ccccc2)c1 | 12.6µM* | -9.4% | ? | i
CCc1ccc(NS(=O)(=O)c2ccc3[nH]cc(C(=O)NCc4ccc(C)cc4)c(=O)c3c2)cc1 | 20µM* | ? | ? | i
CC(C)C(=O)OCc1cccc(OC(=O)[C@@H]2N3C(=O)[C@@H](NC(=O)Cc4ccccc4)[C@H]3SC2(C)C)c1 | . | 4.7% | . | ?
COc1cc(/C=C/c2nc3ccccc3nc2/C=C/c2cc(OC)c(OC)c(OC)c2)cc(OC)c1OC | -8.7% | . | 3.2% | .
Oc1ccc(NCc2ccccc2OCc2ccc(Cl)cc2)cc1 | 12.6µM* | . | 5.62µM* | .
CN1CCC2(CC1)N=C(c1ccc(F)cc1)C(=S)N2C(=O)c1ccc(C(C)(C)C)cc1 | -55.3% | 31.6µM* | ? | ?
Oc1ccc(N2CCN(C(c3ccc(Cl)cc3)c3nnnn3Cc3ccc(F)cc3)CC2)cc1 (centres undefined) | 4.2% | . | ? | .
CCOc1ccccc1CN1CCCC(c2nc(C)ncc2-c2ccc(F)cc2)C1 (centres undefined) | . | . | . | i
CCC(C)[C@H]1O[C@]2(C=C[C@@H]1C)C[C@@H]1C[C@@H](C/C=C(\C)[C@@H](O[C@H]3C[C@H](OC)[C@@H](O[C@H]4C[C@H](OC)[C@H](NC(C)=O)[C@H](C)O4)[C@H](C)O3)[C@@H](C)/C=C/C=C3\CO[C@@H]4[C@H](O)C(C)=C[C@@H](C(=O)O1)[C@]34O)O2 (some centres undefined) | . | . | . | 3.16µM*!
CC(C)(C)c1ccc(Oc2ccc(N)cn2)cc1 | 3.8% | 9.47µM* | ? | i
CC(C)c1cc2c(c(O)c1O)[C@@]13CCCC(C)(C)C1CC2OC3=O (some centres undefined) | -28.3% | ? | 12.6µM* | ?
CC1(C)OC(=O)C2(Cc3ccccc3N3CCCC32)C(=O)O1 (centres undefined) | -16.8% | . | -6.4% | .
O=C1/C(=N\S(=O)(=O)c2cccs2)C([n+]2ccc(CCCc3ccccc3)cc2)=C([O-])c2ccccc21 | -104.8% | -18.8% | 15.8µM* | i
O=C(/C=C/c1ccc([N+](=O)[O-])s1)N1CCCCC1 | 11.2µM* | ? | 12.6µM* | ?
COc1ccc(C(=O)Nc2ccc(NC(=O)c3ccccn3)cn2)cc1 | 4.3% | -6.9% | 3.2% | i
SMILES | HepG2 viability | ATXN2 expr inh | TGFb SMAD3 inh | S2 tox
CC[C@H](C)[C@H](N)C(=O)O | . | 20.2% | . | i
COc1c(Cl)cc(C(=O)Nc2cc(-c3nc4ccccc4[nH]3)ccc2C)cc1Cl | -36.7% | ? | ? | 10µM*
CCCCCCN1C[C@@H](O)[C@H](n2cc(C3CC3)nn2)C[C@@H]1c1ccc(Cl)cc1 | 15.8µM* | ? | ? | ?
Cc1nc2ccc(C(=O)OC(C)C(=O)c3c(C)[nH]c4ccccc34)cc2nc1C (centres undefined) | -22.1% | . | 5.6% | .
Cc1ccc(Nc2nc(NCc3ccco3)nc3nccnc23)c(C)c1 | 6.8% | . | 1.6% | .
COc1cccc(S(=O)(=O)N(C)C[C@H]2OCc3cnnn3CCCC(=O)N([C@H](C)CO)C[C@H]2C)c1 | 17.8µM* | -2.5% | -5.8% | i
O.O=C([O-])CC([S-])C(=O)[O-].[Au+].[Na+].[Na+] (centres undefined) | . | . | . | i
Cc1nn(C(C)C(=O)NCc2ccco2)c(C)c1[N+](=O)[O-] (centres undefined) | 28.3% | . | -0.2% | ?
Cc1nc2sc(C(N)=O)c(N)c2c(-c2ccc(Br)cc2)c1C(=O)Nc1ccc(Cl)cc1 | -94.8% | 31.6µM* | ? | ?
CCN(c1ccccc1)S(=O)(=O)c1cc(C(=O)Nc2ccc(F)c(F)c2)ccc1F | -29.9% | ? | 11.2µM* | ?
CC(C)(CNC(=O)c1cnn(-c2nccc(-c3cc4ccccc4o3)n2)c1C1CC1)N1CCOCC1 | . | . | . | i
CCOC(=O)Cn1cc(/C=N/N2C(=O)C3C4C=CC(C4)C3C2=O)c2ccccc21 (centres undefined) | -36.6% | -9.3% | 6.31µM* | i
Cc1ccccc1C(=O)Nc1cccc(C(=O)N/N=C/c2cc(Cl)cc([N+](=O)[O-])c2O)c1 | -13.5% | 22.4µM* | -17.9% | i
CNCc1ccccc1Sc1cccc2ccccc12 | -43.6% | -37.1% | ? | i
CCCCNc1c(-c2ccc(OC)c(SC3CCCCC3)c2)nc2ccc(C)cn12 | 12.6µM* | 25.1µM* | 17.8µM* | 10µM*
CC(=O)Nc1ccc(NC(=O)COc2cc(O)c3c(c2)OC(C)(C)CC3=O)cc1 | -17.6% | 25.0% | 4.3% | i
O=C(Cc1ccc(Cl)cc1)NCCc1c[nH]c2ccccc12 | -18.3% | -0.7% | -1.2% | i
Cc1c(C(=O)NC2CCCC2)sc2ncnc(NCCN(C)C)c12 | . | . | . | i
O=C(NCCc1csc(-c2ccc(F)cc2)n1)c1cccc(F)c1 | -36.2% | 28.2µM* | ? | ?
CC(=O)c1ccc(-c2cc(F)cc3c2OC(CNC(=O)C(C)N2CCOCC2)C3)s1 (centres undefined) | . | . | . | i
CCCCCCN1C[C@H](O)[C@@H](n2cc(-c3ccc(F)cc3)nn2)C[C@@H]1c1ccccc1 | -101.9% | -32.7% | ? | 17.8µM*
CCC1(C2CCN(Cc3ccc(C)s3)CC2)NC(=O)N(CC2COc3ccccc3O2)C1=O (centres undefined) | . | . | . | i
COc1ccc(C(NC(=O)COc2ccc(C#N)cc2)c2ccc(OC)cc2)cc1 | 1.3% | . | -0.8% | .

From PubChem BioAssay
